Screens as filed in PubChem BioAssay.
TEAD-YAP inh: TEAD-YAP interaction inhibition | AID 1259422 | HEK-TIYL cells, TEAD-Gal4/YAP UAS-luciferase luminescence | actives 1.4% (n = 640,000) | inhibition, % at 9.12 µM; in the data active means inhibition above about 32%;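 further: 0% = median of test compound wells and 100% = reference inhibitor wells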
MITF primary: human MITF inhibition, primary screen; AlphaScreen MITF homodimerization, bead proximity signal; inhibition, % at 2.6 µM; actives 0.91% (n = 650,000); AID 1259374; in the data active means inhibition above about 50%;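 further: 0% = vehicle wells with protein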
GPR151 activ: activates the human receptor GPR151; Q8TDV0; activation, % at 11.2 µM; actives 1% (n = 650,000); AID 1508602; PathHunter beta-arrestin GPR151 cells, luminescence; in the data active means activation above about 4.9%;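 further: 0% = median of compound wells and 100% = cells with positive control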
FBW7 activator: activators of human E3 ligase FBW7; Q969H0; AlphaScreen FBW7–phospho-cyclin E peptide binding, activator screen; normalized activity (activation), % at 26.1 µM; actives 0.13% (n = 650,000); AID 1259310; in the data active means normalized activity above about 1.9%;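 further: purified mutant Fbw7 with reduced substrate affinity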
Target sequence (Q969H0 whole entry, looked up): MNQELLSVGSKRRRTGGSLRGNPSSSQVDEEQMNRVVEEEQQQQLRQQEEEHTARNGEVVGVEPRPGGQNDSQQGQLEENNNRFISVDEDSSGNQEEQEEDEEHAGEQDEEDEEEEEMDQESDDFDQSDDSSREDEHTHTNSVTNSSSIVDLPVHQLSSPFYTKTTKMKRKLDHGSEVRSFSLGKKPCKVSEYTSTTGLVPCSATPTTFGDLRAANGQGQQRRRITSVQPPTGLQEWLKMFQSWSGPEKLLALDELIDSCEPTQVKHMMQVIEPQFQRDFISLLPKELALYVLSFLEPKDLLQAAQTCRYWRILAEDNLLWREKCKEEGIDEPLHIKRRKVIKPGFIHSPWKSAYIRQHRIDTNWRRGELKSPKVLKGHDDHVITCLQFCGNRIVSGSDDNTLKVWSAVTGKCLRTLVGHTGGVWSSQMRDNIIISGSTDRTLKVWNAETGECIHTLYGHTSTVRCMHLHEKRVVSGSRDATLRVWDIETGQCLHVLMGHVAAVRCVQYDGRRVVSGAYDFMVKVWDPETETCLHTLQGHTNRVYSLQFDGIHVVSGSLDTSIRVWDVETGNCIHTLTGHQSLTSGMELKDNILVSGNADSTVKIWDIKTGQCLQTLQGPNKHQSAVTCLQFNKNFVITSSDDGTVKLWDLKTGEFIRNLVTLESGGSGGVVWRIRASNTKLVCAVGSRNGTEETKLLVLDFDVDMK
GPR151 conf act: human GPR151 activation, confirmation screen. activation, % at 11.2 µM. shares compounds with GPR151 activ. 6,700 tested, under 10 active. GPR151 PathHunter beta-arrestin cells, luminescence, 90 min; % of EA-reagent control over plate median;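 active means mean percent activation across replicates above the confirmation screen cutoff of 4.91%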
GPR119 ag: activates human GPR119 in a GPR151 counter-screen; shares compounds with GPR151 activ; GPR119 PathHunter beta-arrestin cells, luminescence, 90 min; 0 = compound-well median, 100 = enzyme-acceptor control; AID 1508611; actives 0.3% (n = 6,700); activation, % at 11.2 µM;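 active means mean percent activation in the counterscreen above 29.09%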;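 further: counterscreen on off-target GPR119 to flag nonselective hits from the GPR151 activator screen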
* marks the source's active call; other numbers are inactive results; . = not tested or not shown. This is a sample that favours compounds with a hit; in the whole collection about 3.4% have one here.

SMILES	TEAD-YAP inh	MITF primary	GPR151 activ	FBW7 activator	GPR151 conf act	GPR119 ag
S=C(NCC1CCCO1)Nc1cnn(Cc2ccc(Cl)cc2)c1 (stereo unspecified)	8	15	-2	1	.	.
COc1cc(-c2nc(C=Nc3cc(C)ccn3)c(O)o2)cc(OC)c1OC	8	11	1	0	.	.
CCC(C)(NC(=O)Cc1cccs1)C(=O)NC1CCCCC1 (stereo unspecified)	-3	5	-1	1	.	.
CCOC(=O)C1=CN(Cc2ccc(F)cc2)C=C(C(=O)OCC)C1c1ccc(OCc2ccccc2)c(OC)c1	1	-26	14*	0	0	7
O=C(CSc1nc2ccccc2n1CC(=O)N1CCCCC1)N1CCCC1	-4	12	1	0	.	.
Cc1ccc(P(=Nc2cccc(C(F)(F)F)c2)(N2CCCC2)N2CCCC2)o1	3	2	2	0	.	.
COC(=O)CSc1nnc(CNC(=O)c2cccc(F)c2)n1C	-27	-3	5.2*	1	0	4
Cc1cccc(-c2nc(CCNC(=O)Cc3ccccc3)cs2)c1	-1	-2	5.8*	0	1	5
COc1cccc(S(=O)(=O)N2CCC(c3nc(-c4ccccc4)no3)CC2)c1	2	2	0	0	.	.
Cc1ccc(OCCCN2CCCC2)c([N+](=O)[O-])c1	0	38	0	0	.	.
COC(=O)c1cc(CNC(=O)/C=C/c2ccccc2Cl)cc(NC(=O)c2ccco2)c1	-21	-2	-1	0	.	.
COC(=O)C(Cc1c[nH]c2ccccc12)NC(=O)C(=O)c1c(C)[nH]c2ccccc12 (stereo unspecified)	3	8	6.9*	0	0	6
Cc1cc(C(=O)N(CC#N)CC#N)ccc1[N+](=O)[O-]	-8	-6	7.7*	0	0	5
COc1ccccc1-n1c(SCC(=O)Nc2nccs2)nc2c(sc(=S)n2-c2ccc(Cl)c(C)c2)c1=O	6	-1	1	0	.	.
CCn1c(N2CCC(C(=O)NCCO)CC2)nc2ccccc21	-2	0	0	0	.	.
CCNC(=O)c1ccc(-c2ccccc2)cc1	-33	1	-1	0	.	.
O=C(CS(=O)CC(=O)Nc1ccc2c(c1)OCCO2)Nc1ccc(Cl)cc1 (stereo unspecified)	-45	16	6.7*	0	1	6
O=C(N/N=C/c1cccc(O)c1)c1cccnc1	-1	6	5.8*	0	-1	-11
O=C(COC(=O)c1ccco1)Nc1ccc2c(c1)OCO2	-3	-9	5.5*	0	1	4
Cc1cccc(C)c1-n1c(=S)sc2c(=O)n(-c3ccccc3)c(SCC(=O)c3ccccc3)nc21	-3	-10	6.1*	0	0	-2
O=C(CSc1ncccc1C(=O)O)c1ccc2ccccc2c1	-13	6	0	0	.	.
O=C1CCC(=O)N1c1ccc(CSc2nnnn2C2CCCCC2)cc1	-6	-2	6.9*	1	0	-4
Cc1ccnc(SCc2nc3ccccn3c2Br)n1	-31	18	15*	0	-1	-14
CCOCCCNC(=S)N1CCN(c2nc(-c3ccc(F)cc3)cs2)CC1	33*	7	5.8*	0	1	21
CCOc1cc(CN2CCN(Cc3ccc(F)cc3)C(CCO)C2)ccc1O (stereo unspecified)	6	-1	0	0	.	.
SMILES	TEAD-YAP inh	MITF primary	GPR151 activ	FBW7 activator	GPR151 conf act	GPR119 ag
Cc1cccn2c(CN3CCCCC3CCn3cccn3)c(C(=O)N3CCOCC3)nc12 (stereo unspecified)	1	-13	7.8*	0	0	4
CN1CCN(C(=O)c2ccc(-c3cnc4c(n3)[nH]c(=O)n4Cc3ccc(F)cc3)cc2)CC1	4	-10	0	0	.	.
CC1(C)CC(=O)c2c(oc3c(Cl)cc(NS(=O)(=O)c4ccc5ccccc5c4)cc23)C1	0	19	10*	2	1	14
Cc1ccc(Cn2nnc(C(=O)NCc3ccccc3)c2N)cc1	4	12	0	0	.	.
CCOc1ccc(NC(=O)C2C3C=CC4(O3)C2C(=O)N(C(C)CC)C4C(=O)NC2CCCCC2)cc1 (stereo unspecified)	11	11	-2	1	.	.
COc1c2occc2c(OC)c2c(=O)cc(C(F)(F)C(F)(F)F)oc12	6	10	5.3*	0	0	5
CC(C)CC(N=Cc1c(O)c2ccccc2oc1=O)C(=O)O (stereo unspecified)	-6	-5	5.5*	0	0	11
O=C(CCC(=O)c1ccccc1)NCCOc1ccccc1	0	7	4	0	.	.
CCOC(=O)N1CCN(S(=O)(=O)c2ccc(OC)c(C)c2C)CC1	12	3	2	0	.	.
N#Cc1ccc(NC(=O)COC(=O)C2COc3ccccc3O2)cc1 (stereo unspecified)	2	2	7.8*	0	0	1
CCOc1ccc2ccccc2c1C(=O)NCc1ccccn1	-8	15	21*	0	0	2
COc1ccc(/C=C2\N=C(c3cccc(I)c3)OC2=O)cc1[N+](=O)[O-]	1	-4	14*	0	1	-6
CC(C)OCCCNC(=O)CCCn1c(=S)[nH]c2ccc(Br)cc2c1=O	-7	-7	-1	0	.	.
CC(C)c1nnc(-c2cc3ccccc3n2Cc2ccccc2)o1	-6	-11	5.6*	0	-1	-13
CCN(CC)c1ccc(C(=O)NCCO)cc1	-9	14	0	0	.	.
Cc1ccc(S(=O)(=O)/N=c2\sc(C3=c4ccccc4=NC3=O)c(O)n2C)cc1	13	5	6.8*	0	0	-1
Cc1cccc(Cn2c(N)nc3c2c(=O)[nH]c(=O)n3C)c1	0	-3	1	0	.	.
O=C(c1ccc(N2CCCC2=O)cc1)N1CCc2nnc(Cc3ccccc3)n2CC1	1	2	0	0	.	.
COC(=O)c1c(S(=O)(=O)N2CCSCC2)sc2c1CCN(C1CCCC1)C2	-3	0	1	0	.	.
CC(C)c1ccc(NC(=O)CSc2nc3cc4c(cc3c(=O)n2CCC2=CCCCC2)OCO4)cc1	4	-4	5.9*	0	-1	7
Cc1ccc(-c2cc(C(=O)NN)c3ccccc3n2)cc1	-18	3	-2	0	.	.
COc1cccc(NC(=S)Nc2ccccc2OC)c1	-8	16	13*	0	1	-1
O=C(Nc1ccccc1)c1cc(N2CCN(c3ccccn3)CC2)nc2ccccc12	5	6	5.1*	0	0	0
